These results are taken from PubChem BioAssay.

Assay [1] can be described thus: compound effects on lung adenocarcinoma cell viability – A549, calcein-AM fluorescence, 48 h, basal, profiling panel (AID 1162). To be noted: higher = more signal.
A short description of assay [2]: compound effects on differentiated 3T3-L1 adipocyte viability – cell-based, 3T3-L1 adipocytes, calcein-AM fluorescence, 48 h, basal, profiling panel (AID 1163). Conditions: 3T3-L1 adipocytes viability, higher = more signal.
A short description of assay [3]: compound effects on hepatocellular carcinoma cell viability – HepG2, calcein-AM fluorescence, 48 h, basal, profiling panel (AID 1164). To be noted: higher = more signal.
Assay [4] can be described thus: compound effects on multiple myeloma cell viability – MM1S, calcein-AM fluorescence, 48 h, basal, profiling panel (AID 1165).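 Further: viability of MM1S multiple myeloma cells under basal unstimulated conditions.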 To be noted: higher = more signal.
A short description of assay [5]: calcein-AM signal in unstimulated myeloma cells – cell-based, calcein-AM fluorescence, 48 h, PK04 Diversity Set, profiling panel (AID 1166).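 Further: cells grown under basal conditions without added stimulus.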 Conditions: RPMI8226 myeloma viability, higher = more signal.
Assay [6] is described as follows: JC-1 mitochondrial signal, unstimulated HepG2 cells – cell-based, JC-1 fluorescence, 24 h, 100 nL compound, profiling panel (AID 1167). Conditions: HepG2 mitochondrial potential, higher = more signal.
Assay [7] can be described thus: JC-1 mitochondrial signal, unstimulated adipocytes – cell-based, JC-1 fluorescence, 3T3-L1 adipocytes, 24 h, 100 nL compound, profiling panel (AID 1168). To be noted: JC-1 mitochondrial fluorescence, higher = more signal, called active from +8 up or from −8 down.
Assay [8] is described as follows: JC-1 mitochondrial signal, unstimulated myeloma cells – cell-based, JC-1 fluorescence, RPMI8226, 24 h, 100 nL compound, profiling panel (AID 1169). Conditions: JC-1 mitochondrial potential fluorescence, higher = more signal.
Assay [9] can be described thus: JC-1 mitochondrial signal, unstimulated MM1S myeloma – cell-based, JC-1 fluorescence, 24 h, 100 nL compound, profiling panel (AID 1170). Conditions: MM1S mitochondrial potential, higher = more signal.
Assay [10] is described as follows: resazurin metabolic signal in A549 cells – cell-based, resazurin fluorescence, 24 h, PK04 Diversity Set, profiling panel (AID 1171). To be noted: A549 viability, higher = more signal, called active from +8 up or from −8 down.

Activity calls are given as the source filed them.
Further: test concentration not given here.

As for `O=C1[C@H]2[C@H]3[C@H](O)[C@H](O)CC(=NOCc4ccccc4)[C@H]3CC[C@H]2C(=O)N1C1CCCCC1`, the z-score in assay [1] was 0.519; in assay [2], -0.228; in assay [3] it was 0.734; in assay [4], -0.618; in assay [5], -0.498; in assay [6] it was -1.3. Besides, the z-score in [7] is 0.028 (inactive); in assay [8], -0.16; in assay [9], -0.847; in assay [10], -0.329 (inactive).

As for `O=C1C2=CC[C@H]3C(=O)N(C4CCCCC4)C(=O)[C@H]3[C@H]2[C@H](O)[C@@H]2O[C@H]12`, the z-score in [1] was -3.85; in [2] it was 1.13; in assay [3], -4.38; in [4] it was -3.05; in assay [5] it was -3.91; in assay [6], 0.771. Besides, the z-score in [7] is 2.71 (inactive); in assay [8], -1.02; in [9] it was -2.83; in assay [10], -2.67 (inactive).

As for `O=C1[C@H]2[C@H]3[C@H](O)[C@H](O)CC(=NOC[C@@H](O)COCc4ccco4)[C@@H]3CC[C@H]2C(=O)N1Cc1ccc2c(c1)OCO2`, the z-score was 0.751 in assay [1]; 0.0548 in assay [2]; 0.579 in [3]; 0.477 in assay [4]; 0.677 in assay [5]; 1.07 in assay [6]. For the same compound, the z-score in [7] was 0.231 (inactive); in [8] it was 0.727; in assay [9] it was -1.18; in assay [10], 0.178 (inactive).

Consider `CCN1C(=O)[C@H]2[C@H]3[C@H](O)[C@H](O)CC(=NO[C@H](C)c4cn([C@@H]5COC[C@H]5O)nn4)[C@@H]3CC[C@H]2C1=O`, for which the z-score in assay [1] was 0.165; in assay [2] it was -0.736; in assay [3], -0.127; in [4], -0.0272; in assay [5], 0.215; in [6], -0.407. Moreover, the z-score in assay [7] is -1.37 (inactive); in [8] it was 0.125; in assay [9], -0.11; in [10] it was -0.232 (inactive).

Regarding `CCc1cc2c(nc1CC)CCN(CCC(C)=NOCC[C@@H]1C=C[C@H](OC(C)=O)[C@@H](COC(C)=O)O1)C2`, the z-score in assay [1] was 0.34; in assay [2], 0.63; in assay [3] it was 0.679; in assay [4] it was -0.47; in [5], 0.123; in assay [6], 1.45. Also, the z-score in assay [7] is -1.32 (inactive); in [8], 0.578; in assay [9], -0.13; in assay [10] it was 0.29 (inactive).

As to `CC(C)CON=C1C[C@@H](O)[C@@H](O)[C@@H]2[C@@H]3C(=O)N(Cc4ccc5c(c4)OCO5)C(=O)[C@@H]3CC[C@@H]12`, the z-score is 0.606 in [1]; -0.724 in assay [2]; -0.211 in assay [3]; 0.828 in [4]; -0.51 in [5]; 0.367 in assay [6]. The z-score in assay [7] was 0.115 (inactive); in assay [8] it was 0.492; in assay [9], -1.49; in assay [10], 0.471 (inactive).

Take `CCOC(=O)CCN1C(=O)[C@H]2[C@H]3[C@H](O)[C@H](O)CC(=NNC(=O)OCc4ccc(OC)cc4)[C@H]3CC[C@H]2C1=O`: the z-score in [1] was -0.185; in [2], -0.385; in assay [3], -0.0426; in assay [4], -0.885; in [5], -0.87; in assay [6] it was -0.146. The z-score in assay [7] was -0.447 (inactive); in [8] it was -0.207; in assay [9], -0.387; in assay [10], -0.495 (inactive).

On to `COC(=O)[C@H](C)NC(=O)CCC1CC(OC(=O)NCc2cccc3ccccc23)CC2(CCCC(COC(=O)NCc3ccccc3)O2)O1` (stereo not given in full), for which the z-score in assay [1] is 0.217; in [2], 0.2; in assay [3], -0.653; in [4], 0.621; in assay [5] it was 0.769; in assay [6], 1.46. Besides, the z-score is 0.818 (inactive) in assay [7], 0.662 in [8], -0.845 in assay [9] and 2.64 (inactive) in assay [10].

With `CC=CC1=C(CO)[C@H](O)[C@H]2O[C@H]2[C@@H]1O`, the z-score was -0.37 in [1]; 0.309 in [2]; 0.366 in assay [3]; -0.948 in [4]; -0.671 in assay [5]; -0.206 in assay [6]. For the same compound, the z-score in [7] was 0.00909 (inactive); in assay [8] it was -0.225; in assay [9], -0.244; in assay [10] it was -0.337 (inactive).

Consider `Cc1ccc(S(=O)(=O)N[C@@H]2COC(=O)CC=C[C@@H](C)[C@H](NS(=O)(=O)c3ccc(C)cc3)COC(=O)[C@H](C)NC(=O)CC=C[C@H]2C)cc1`, for which the z-score in [1] is 0.697; in assay [2], -0.0454; in [3], 0.428; in [4], -0.987; in assay [5], 0.158; in [6], 0.209. Moreover, the z-score was 0.099 (inactive) in assay [7], 0.389 in assay [8], 1.03 in [9] and -0.395 (inactive) in [10].

In the case of `COC(=O)C(C(=O)OC)C1CCCC(=O)C1` (stereo not given), the z-score in assay [1] is 0.219; in assay [2], 0.585; in assay [3], -0.526; in [4], -0.68; in assay [5], -1.34; in assay [6] it was -0.108. Besides, the z-score in assay [7] is -0.078 (inactive); in assay [8] it was 0.753; in [9] it was 1.15; in assay [10] it was -1.14 (inactive).

For `CON=C1c2cc(OC)ccc2O[C@H](c2cccc(OC)c2)[C@H]1O`, the z-score in [1] is 0.744; in assay [2], 0.448; in assay [3], -0.743; in [4] it was -0.416; in [5] it was 0.53; in [6] it was 0.181. Also, the z-score is -0.672 (inactive) in assay [7], -0.0443 in assay [8], 1.39 in [9] and -0.124 (inactive) in [10].
